Laboratory results taken from PubChem BioAssay AID686978 (National Center for Advancing Translational Sciences (NCATS), 2013).
Out of some 420,000 compounds screened, about 64,000 (15%) were called active. Another 27% or so got no clear call; they are omitted. Only a sample is shown. A number with no mark means an inactive call. The call rests on the fitted dose curve; in most records, active means well fitted inhibition curve with a large enough effect; inconclusive means small, poorly fitted or top-dose-only effect; inactive means flat fitted curve, though single readings scatter.

Assay: qHTS for Inhibitors of human tyrosyl-DNA phosphodiesterase 1 (TDP1): qHTS in cells in absence of CPT; further: nearly all actives have a fitted effect of over 55% in size
Settings: DT40 Tdp1-/- hTDP1 cells, no CPT, ATP luminescence, 48 h; activity change, negative = growth inhibition: at 46.2 µM (top of the series)
Outline: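 Compound effects on proliferation are scored in DT40 Tdp1-/-;hTDP1 cells in the absence of CPT. ATP levels (CellTiter-Glo luminescence) are recorded after a ≥48 hr, 37 °C incubation.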
On the % scale 0 is the no-effect control and ±100 the full control effect; potency means the concentration at half of the fitted maximal effect.

SMILES	activity change, negative = growth inhibition [%]	Potency
Cc1ccc(NC(=O)Cc2nnc(SCC(=O)Nc3nncs3)n2C)cc1	1.58	–
c1ccc(-c2[nH]ncc2-c2nc3ccccc3[nH]2)cc1	6.23	–
CCn1c(SC(C)C(=O)Nc2ccc(N3CCOCC3)cc2)nnc1-c1ccco1 (stereo not given)	-4.59	–
CCOCC(=O)Nc1ncc(S(=O)(=O)c2ccc([N+](=O)[O-])cc2)s1	-18.6	–
CC(=O)Oc1ccc2c(c1)C(=O)c1ccccc1C2=O	-18.9	–
CCCCN(C)Cc1c(C)[nH]c2ccc(Cl)cc2c1=O	-8	–
CCN(CC)Cc1csc2ccc(Br)cc12	-6.04	–
COCCCNC(=O)/C=C/c1ccc(OCc2c(F)cccc2Cl)cc1	2.03	–
Cc1cccc(C(=O)O)c1[N+](=O)[O-]	2.96	–
CCN1C[C@@H]2[C@@H]3C(=O)N(C)C(=O)[C@@H]3[C@](C)(C1=O)N2C(=O)c1ccccc1	-1.14	–
COc1cccc(N2CC(C(=O)Nc3c(C)cccc3C)CC2=O)c1 (stereo not given)	-17.9	–
COc1ccc(CCn2c(=N)c(C(=O)NCC3CCCO3)cc3c(=O)n4cccc(C)c4nc32)cc1OC (stereo not given)	–	0.517 µM (active)
COc1ccc(NC(=O)CCN2C(=O)/C(=C/c3ccc4c(c3)OCO4)SC2=S)cc1	-25.5	–
COCC(C)n1c(SCc2ccc(C(=O)OC)o2)nc2ccccc2c1=O (stereo not given)	–	8.2 µM (active)
COc1cc(OC)c(S(=O)(=O)Nc2ccccc2C(=O)O)cc1S(=O)(=O)Nc1ccccc1C(=O)O	18.3	–
Cc1cccc(Oc2c([N+](=O)[O-])c(=O)n(C)c3ccccc23)c1	-20.7	–
O=C(COC(=O)c1ncc(Cl)c(Cl)c1Cl)NCc1ccccc1	2.04	–
C[N+]1(CC(O)COc2ccccc2)CCN(C(=O)c2ccc([N+](=O)[O-])cc2)CC1 (stereo not given)	5.86	–
C/C(=C/c1ccccc1)C(=O)N1CCN(c2ccccc2)CC1	10.8	–
Cc1ccc(Cl)cc1NC(=O)NC1COc2ccccc2C1 (stereo not given)	3.25	–
C[C@H]1CN([C@@H](C)CO)C(=O)CCCn2cc(nn2)CO[C@@H]1CN(C)C(=O)Nc1ccccc1	9.92	–
c1ccc(Cc2cc[n+](Cc3ccccc3)cc2)cc1	–	20.6 µM (active)

SMILES	activity change, negative = growth inhibition [%]	Potency
C=CCn1c(SCC(=O)NC)nnc1C12CC3CC(CC(C3)C1)C2	-17.5	–
CC1O[C@@H](OC2C(O)C(C)O[C@H](OC(=O)[C@]34CCC(C)(C)C[C@H]3C3=CCC5[C@@]6(C)CC(O)C(O[C@@H]7OC(CO)C(O)[C@@H](O)[C@@H]7O)[C@@](C)(C(=O)O)C6CC[C@@]5(C)[C@]3(CO)CC4)C2O[C@H]2OC(C)[C@@H](O[C@@H]3OCC(O[C@@H]4OC(CO)C(O)[C@H](O)C4O)[C@@H](O)[C@@H]3O)[C@H](O)C2O)C(O)C(O)C1O (stereo not given in full)	-0.939	–
O=c1[nH]c(CSc2ncc(-c3ccc(F)cc3)n2Cc2ccco2)nc2ccccc12	–	20.6 µM (active)
O=C(c1cc2ccccc2o1)N1CCN(Cc2ccccc2)CC1	5.01	–
NNC(=O)C1CCCn2c1nc1sc3c(c1c2=O)CCCC3 (stereo not given)	2.25	–
Cc1ccc(S(=O)(=O)C(C#N)c2nc3ccccc3nc2N2CCCC2)cc1C (stereo not given)	-22.9	–
COc1ccc(-c2nnc(SCC(=O)Nc3ccccc3C)o2)cc1OC	-12.8	–
CC(C)CC(CCc1ccccc1)OS(N)(=O)=O (stereo not given)	-1.83	–
CC(C)(C)C(=O)OCc1nc(-c2ccc(O)c(O)c2)cs1	–	20.6 µM (active)
Cc1cccc(C)c1NC(=O)CSc1nnc(-c2ccccc2)n1Cc1ccc2c(c1)OCO2	-17.4	–
COc1ccc(C(=O)NC2=NCCS2)c(OC)c1	-17.6	–
Cc1ccccc1NC(=O)c1nn(-c2ccc(F)c(F)c2)ccc1=O	0.98	–
CC(=O)c1c(N2CCN(c3ccc(F)cc3)CC2)nc(=S)n(-c2ccccc2)c1C	–	20.6 µM (active)
O=C(Nc1ccc(-c2nc3cc(NC(=O)c4ccccc4Cl)ccc3o2)cc1)c1ccccc1Cl	–	2.91 µM (active)
CC(=O)O[C@H]1CC[C@@]2(C)C(=CC[C@@H]3[C@@H]2CC[C@]2(C)C(c4cccnc4)=CC[C@@H]32)C1	-23.6	–
CCCCn1c(SCc2ncc(-c3ccccc3)o2)nc2cc(S(N)(=O)=O)ccc21	–	9.2 µM (active)
CCOC(=O)C(C)n1cnc2scc(-c3ccc(C)c(C)c3)c2c1=O (stereo not given)	2.91	–
CCn1cc(C(=O)NCc2ccc(C)cc2)c(=O)c2cc(S(=O)(=O)N3CCc4ccccc4C3)ccc21	–	11.6 µM (active)
COC(=O)c1cccc(NC(=O)c2cccc(N3C(=O)CCC3=O)c2)c1	-4.15	–
CCOC(=O)CN(C(=O)CN1CCOCC1)c1ccc(Br)cc1	-10.1	–
O=C(Oc1ccc(Br)cc1C(=S)N1CCOCC1)c1cccc([N+](=O)[O-])c1	-19.6	–
O=C(CCCC(=O)N1CCN(c2cccc(Cl)c2)CC1)c1ccccc1	–	18.4 µM (active)

SMILES	activity change, negative = growth inhibition [%]	Potency
COc1ccc(-c2cc(C(F)(F)F)nc(NCc3cccnc3)n2)cc1	-9.36	–
CCOC(=O)N1CCC(N2Cc3cccc(C(=O)Nc4c(C)cccc4CC)c3C2=O)CC1	–	23.1 µM (active)
CCOCCCNC(=S)Nc1ccc2nc(N3CCN(CC)CC3)cc(C)c2c1	-3.03	–
COc1ccccc1Nc1nnc(SC(C)C(=O)NC2CC2)s1 (stereo not given)	7.34	–
CCN(CC)C(=O)CSc1nc2ccsc2c(=O)n1Cc1ccccc1Cl	–	23.1 µM (active)
CC(C)C(c1nnnn1Cc1ccccc1)N1CCC(C(N)=O)CC1 (stereo not given)	6.13	–
COC(=O)Cc1csc(Nc2c(C)n(C)n(-c3ccccc3)c2=O)n1	0.65	–
CC(C)(C)C(=O)/C(C#N)=C/c1ccc(O)cc1	-9.28	–
O=C(O)c1[nH]c2ccccc2c1C(c1cccc(O)c1)c1c(C(=O)O)[nH]c2ccccc12	14.1	–
NC(=O)C1=C[C@H](c2csc3ccccc23)C[C@H](OCc2ccc(CO)cc2)O1	–	20.6 µM (active)
COc1cc(OC)c(C(=S)N2CCCC2)cc1OC	-1.59	–
CCCc1cc(=O)[nH]c2nnc(SCC(=O)Nc3nnc(SCC)s3)n12	-29.2	–
CC12C(=O)N(n3cnnc3)C(=O)C1C1C=CC2C1 (stereo not given)	1.03	–
[O-][n+]1c2c(nn1-c1ccc(Cl)c(Cl)c1)-c1nonc1CC2	-14.7	–
C=CCOc1cccc(CNCc2cccnc2)c1	-2.47	–
Cc1ccc(-c2cc(=O)c3ccc(Cl)cc3[nH]2)cc1	-15.6	–
CCN(Cc1ccncc1)C(=O)c1cccc(S(=O)(=O)N2CCOCC2)c1	-1.97	–
Cc1ccc2nc(NC(=O)CSc3nc(=O)n(CCCN(C)C)c4c3CCC4)sc2c1	–	13 µM (active)
CCC1(CC)C(=O)C2=C3C1[C@H](C(=O)OC)C=C(C(=O)OC)C[C@H]3[C@H]1C(=O)N(Cc3ccccc3)C(=O)[C@H]1[C@H]2C (stereo not given in full)	–	16.4 µM (active)
O=C(Nc1ncc2c(n1)CC(c1ccco1)CC2=O)c1ccc(Cl)cc1 (stereo not given)	-25.7	–
Cc1c(-c2ccccc2)n[nH]c1C(=O)N=Nc1c(O)[nH]c2ccccc12	–	23.1 µM (active)
